Results published in PubChem BioAssay (Tox21).
Records with an inconclusive call do not appear. Calls of active or inactive are those of the source. Unless noted, calls follow the shape of the full dose curve.

Tests used:
[1] = target: Estrogen receptor beta (Homo sapiens) (UniProt Q92731); test: qHTS assay to identify small molecule antagonists of the estrogen receptor beta (ER-beta) signaling pathway (AID 1259378; active = well fitted inhibition curve with a large enough effect in the signal ratio in the repeat runs, not every such curve was filed as active; the % refers to the signal ratio)
Procedure, shortened: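 ER-beta-UAS-bla HEK293T (GripTite) cells in 2% charcoal-stripped FBS medium were preincubated 6 hr at 37C, dosed with compound, then stimulated with 1 nM E2 (final) for 16 hr; beta-lactamase reporter read by B/G FRET fluorescence after 2 hr substrate loading.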

[2] = qHTS assay to identify small molecule agonists of the androgen receptor (AR) signaling pathway in the presence of an antagonist - cell viability counter screen (AID 1259379; active = well fitted curve in the direction sought with a large enough effect in the repeat runs; an effect the other way counts as inactive or inconclusive;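 also: MDA-kb2 human breast cancer cells carrying an MMTV luciferase reporter; series mostly up to about 92 µM; nearly all actives have a fitted effect of over 25% in size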)
Procedure, shortened: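 Each compound was tested at 15 concentrations on MDA-kb2 cells in the presence of 3.0uM nilutamide. Viability was measured by CellTiter-Fluor fluorescence after a 16 hr incubation at 37C in a CO2-free atmosphere.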

[3] = qHTS assay to identify small molecule agonists of the estrogen receptor beta (ER-beta) signaling pathway - cell viability counter screen (AID 1259380; active = well fitted curve in the direction sought with a large enough effect in the repeat runs; an effect the other way counts as inactive or inconclusive; also: nearly all actives have a fitted effect of over 30% in size)
Procedure, shortened: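 Compounds dissolved in DMSO were pin-transferred onto ER-beta-UAS-bla HEK293T cells that had settled 6 hr, and exposure ran 16 hr at 37C. Following the reporter read, CellTiter-Glo luminescence after 30 min at room temperature indicated cytotoxicity.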

[4] = target: Androgen receptor (Homo sapiens) (UniProt P10275); test: qHTS assay to identify small molecule agonists of the androgen receptor (AR) signaling pathway in the presence of an antagonist (AID 1259381); also: nearly all actives have a fitted effect of over 15% in size
Procedure, shortened: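 Plated MDA-kb2 cells (3,000/well) were pre-incubated 5hr, given nilutamide (3.0uM final) or buffer, then dosed with compounds in DMSO at 15 concentrations. Luciferase activity was quantified by luminescence after 16hr at 37C.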

[5] = qHTS assay to identify small molecule antagonists of the estrogen receptor beta (ER-beta) signaling pathway - cell viability counter screen (AID 1259382; active = well fitted curve in the direction sought with a large enough effect in the repeat runs; an effect the other way counts as inactive or inconclusive; also: series mostly up to about 92 µM; nearly all actives have a fitted effect of over 55% in size)
Procedure, shortened: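 CellTiter-Glo ATP luminescence measured after the LiveBLAzer read in the same wells; ER-beta-UAS-bla HEK293T cells, 16 hr compound treatment with 1nM 17-beta-estradiol agonist at 37C, 5% CO2.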

[6] = qHTS assay to identify small molecule agonists or antagonists of the thyroid stimulating hormone receptor (TSHR) signaling pathway - wild type cell line counter screen (AID 1259384)
Procedure, shortened: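 Wild-type HEK293 cells were plated 18 h at 37 C/5% CO2, pin-dosed with compound plus Ro20-1724 medium, held 30 min at room temperature, then given cAMP-d2 and anti-cAMP-cryptate; fluorescence was read after 1 h. Fifteen concentrations, triplicate.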

[7] = target: Thyrotropin receptor (Homo sapiens) (UniProt P16473); test: qHTS assay to identify small molecule antagonists of the thyroid stimulating hormone receptor (TSHR) signaling pathway (AID 1259385); also: nearly all actives have a fitted effect of over 20% in size
Procedure, shortened: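 TSHR-HEK293 cells were plated and held 18 h at 37C/5% CO2, then given compound plus Ro20-1724 and stimulated with TSH at 1.5 ng/mL final. After 30 min at room temperature, cAMP was detected with cAMP-d2/anti-cAMP-cryptate (1 h) by fluorescence.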

[8] = qHTS assay to identify small molecule agonists of the estrogen receptor alpha (ER-alpha) signaling pathway in the presence of an antagonist - cell viability counter screen (AID 1259386; active = well fitted curve in the direction sought with a large enough effect in the repeat runs; an effect the other way counts as inactive or inconclusive;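 also: series mostly up to about 92 µM; cells exposed to compounds for 22 h at 37 °C before the viability read; nearly all actives have a fitted effect of over 30% in size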)
Procedure, shortened: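 Using estrogen-depleted VM7Luc4E2 cells, the 15-concentration compound series was applied together with 10.0nM ICI-182,780 and incubated 22hr at 37C/5% CO2. Cell viability was then scored by CellTiter-Fluor.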

[9] = target: Progesterone receptor (Homo sapiens) (UniProt P06401); test: qHTS assay to identify small molecule agonists of the progesterone receptor (PR) signaling pathway (AID 1346784); also: nearly all actives have a fitted effect of over 30% in size
Procedure, shortened: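 Reporter assay, GripTite PR-UAS-bla HEK 293T cells: 16 hr exposure to DMSO-dissolved compounds at 37C, 5% CO2, in steroid-depleted (2% charcoal-stripped FBS) medium; beta-lactamase measured by FRET fluorescence.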

[10] = target: Estrogen receptor (Homo sapiens) (UniProt P03372); test: qHTS assay to identify small molecule agonists of the estrogen receptor alpha (ER-alpha) signaling pathway in the presence of an antagonist (AID 1259383); also: top concentration of the series differs between compounds; nearly all actives have a fitted effect of over 15% in size
Procedure, shortened: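 Luminescent ERE-luciferase reporter, VM7Luc4E2 cells (endogenous ER-alpha); 10.0nM ICI-182,780 final; 15-point compound titration; 22hr at 37C; ONE-Glo, 30min RT.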
% is scaled to controls: 0 for no effect and ±100 for the full control effect.

Sequence of Thyrotropin receptor (Homo sapiens) (P16473 whole entry, looked up): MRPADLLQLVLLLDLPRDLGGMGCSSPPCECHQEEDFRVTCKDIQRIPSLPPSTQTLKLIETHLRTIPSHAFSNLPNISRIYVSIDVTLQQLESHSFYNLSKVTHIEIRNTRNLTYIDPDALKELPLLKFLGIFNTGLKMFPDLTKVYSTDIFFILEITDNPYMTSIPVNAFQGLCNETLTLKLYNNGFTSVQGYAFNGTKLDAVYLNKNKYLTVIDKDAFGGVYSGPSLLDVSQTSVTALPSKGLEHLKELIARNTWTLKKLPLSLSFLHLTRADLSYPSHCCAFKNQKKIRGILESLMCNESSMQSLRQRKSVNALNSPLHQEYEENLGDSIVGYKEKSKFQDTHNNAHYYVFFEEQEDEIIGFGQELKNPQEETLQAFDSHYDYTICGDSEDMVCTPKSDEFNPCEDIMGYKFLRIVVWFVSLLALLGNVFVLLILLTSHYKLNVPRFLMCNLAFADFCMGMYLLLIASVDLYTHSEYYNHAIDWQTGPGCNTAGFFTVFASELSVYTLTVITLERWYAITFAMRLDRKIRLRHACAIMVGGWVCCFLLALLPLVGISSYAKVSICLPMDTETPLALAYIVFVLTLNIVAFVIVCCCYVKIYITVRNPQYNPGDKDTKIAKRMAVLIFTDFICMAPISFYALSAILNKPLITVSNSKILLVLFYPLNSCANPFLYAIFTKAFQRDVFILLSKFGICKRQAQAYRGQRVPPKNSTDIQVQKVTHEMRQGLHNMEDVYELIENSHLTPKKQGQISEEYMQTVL
Sequence of Estrogen receptor beta (Homo sapiens) (Q92731 whole entry, looked up): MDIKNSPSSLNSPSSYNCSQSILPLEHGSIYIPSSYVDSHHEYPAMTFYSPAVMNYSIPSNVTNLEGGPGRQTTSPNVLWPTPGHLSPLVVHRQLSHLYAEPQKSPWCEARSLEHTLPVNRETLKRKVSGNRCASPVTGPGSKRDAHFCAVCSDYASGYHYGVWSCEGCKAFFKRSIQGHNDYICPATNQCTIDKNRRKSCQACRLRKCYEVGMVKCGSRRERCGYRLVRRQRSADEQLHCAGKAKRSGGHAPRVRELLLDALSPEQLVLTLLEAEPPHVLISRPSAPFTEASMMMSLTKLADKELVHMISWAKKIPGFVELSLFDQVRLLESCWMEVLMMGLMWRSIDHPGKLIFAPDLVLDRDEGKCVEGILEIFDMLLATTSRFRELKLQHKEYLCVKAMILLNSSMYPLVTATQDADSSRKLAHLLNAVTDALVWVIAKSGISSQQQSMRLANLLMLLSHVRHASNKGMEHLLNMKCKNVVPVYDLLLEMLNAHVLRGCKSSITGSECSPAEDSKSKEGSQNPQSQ
Sequence of Androgen receptor (Homo sapiens) (P10275 whole entry, looked up): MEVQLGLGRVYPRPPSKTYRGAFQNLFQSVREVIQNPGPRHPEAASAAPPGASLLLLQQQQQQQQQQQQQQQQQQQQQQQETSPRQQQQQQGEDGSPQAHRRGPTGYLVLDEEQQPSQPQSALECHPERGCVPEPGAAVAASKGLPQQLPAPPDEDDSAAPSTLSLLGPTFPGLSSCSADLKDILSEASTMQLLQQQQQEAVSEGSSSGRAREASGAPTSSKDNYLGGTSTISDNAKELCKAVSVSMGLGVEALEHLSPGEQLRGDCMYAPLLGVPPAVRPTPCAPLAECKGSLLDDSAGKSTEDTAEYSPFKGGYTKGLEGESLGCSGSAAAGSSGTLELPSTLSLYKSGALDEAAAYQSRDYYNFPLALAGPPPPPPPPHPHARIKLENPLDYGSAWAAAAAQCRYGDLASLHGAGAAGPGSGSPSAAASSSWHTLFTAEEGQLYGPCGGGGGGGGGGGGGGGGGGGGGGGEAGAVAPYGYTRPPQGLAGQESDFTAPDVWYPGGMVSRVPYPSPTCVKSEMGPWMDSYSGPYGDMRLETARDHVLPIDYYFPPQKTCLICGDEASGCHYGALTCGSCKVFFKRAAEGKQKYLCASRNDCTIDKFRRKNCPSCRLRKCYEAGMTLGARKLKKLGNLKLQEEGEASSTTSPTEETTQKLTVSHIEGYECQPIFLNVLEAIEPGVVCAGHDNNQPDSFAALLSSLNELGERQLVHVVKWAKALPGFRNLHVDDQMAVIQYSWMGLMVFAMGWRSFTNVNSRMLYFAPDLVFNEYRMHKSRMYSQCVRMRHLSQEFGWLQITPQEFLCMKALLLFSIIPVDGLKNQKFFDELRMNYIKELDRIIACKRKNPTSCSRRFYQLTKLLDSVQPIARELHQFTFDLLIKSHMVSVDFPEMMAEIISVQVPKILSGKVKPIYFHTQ
Sequence of Estrogen receptor (Homo sapiens) (P03372 whole entry, looked up): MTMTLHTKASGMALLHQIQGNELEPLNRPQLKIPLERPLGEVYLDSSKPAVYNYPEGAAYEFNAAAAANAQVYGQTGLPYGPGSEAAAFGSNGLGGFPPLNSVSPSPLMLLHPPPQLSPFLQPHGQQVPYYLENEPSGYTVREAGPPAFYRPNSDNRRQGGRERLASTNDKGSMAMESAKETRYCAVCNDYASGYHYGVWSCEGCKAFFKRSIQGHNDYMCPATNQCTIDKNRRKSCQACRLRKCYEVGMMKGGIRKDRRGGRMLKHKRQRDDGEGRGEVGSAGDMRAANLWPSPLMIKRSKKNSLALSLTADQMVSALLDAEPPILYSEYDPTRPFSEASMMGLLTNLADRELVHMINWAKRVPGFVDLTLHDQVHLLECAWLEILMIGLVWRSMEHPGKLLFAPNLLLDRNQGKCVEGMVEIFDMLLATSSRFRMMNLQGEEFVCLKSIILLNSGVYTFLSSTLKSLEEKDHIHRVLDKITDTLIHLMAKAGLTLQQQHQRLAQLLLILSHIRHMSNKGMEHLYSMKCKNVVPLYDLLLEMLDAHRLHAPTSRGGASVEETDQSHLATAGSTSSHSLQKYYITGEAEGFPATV
Sequence of Progesterone receptor (Homo sapiens) (P06401 whole entry, looked up): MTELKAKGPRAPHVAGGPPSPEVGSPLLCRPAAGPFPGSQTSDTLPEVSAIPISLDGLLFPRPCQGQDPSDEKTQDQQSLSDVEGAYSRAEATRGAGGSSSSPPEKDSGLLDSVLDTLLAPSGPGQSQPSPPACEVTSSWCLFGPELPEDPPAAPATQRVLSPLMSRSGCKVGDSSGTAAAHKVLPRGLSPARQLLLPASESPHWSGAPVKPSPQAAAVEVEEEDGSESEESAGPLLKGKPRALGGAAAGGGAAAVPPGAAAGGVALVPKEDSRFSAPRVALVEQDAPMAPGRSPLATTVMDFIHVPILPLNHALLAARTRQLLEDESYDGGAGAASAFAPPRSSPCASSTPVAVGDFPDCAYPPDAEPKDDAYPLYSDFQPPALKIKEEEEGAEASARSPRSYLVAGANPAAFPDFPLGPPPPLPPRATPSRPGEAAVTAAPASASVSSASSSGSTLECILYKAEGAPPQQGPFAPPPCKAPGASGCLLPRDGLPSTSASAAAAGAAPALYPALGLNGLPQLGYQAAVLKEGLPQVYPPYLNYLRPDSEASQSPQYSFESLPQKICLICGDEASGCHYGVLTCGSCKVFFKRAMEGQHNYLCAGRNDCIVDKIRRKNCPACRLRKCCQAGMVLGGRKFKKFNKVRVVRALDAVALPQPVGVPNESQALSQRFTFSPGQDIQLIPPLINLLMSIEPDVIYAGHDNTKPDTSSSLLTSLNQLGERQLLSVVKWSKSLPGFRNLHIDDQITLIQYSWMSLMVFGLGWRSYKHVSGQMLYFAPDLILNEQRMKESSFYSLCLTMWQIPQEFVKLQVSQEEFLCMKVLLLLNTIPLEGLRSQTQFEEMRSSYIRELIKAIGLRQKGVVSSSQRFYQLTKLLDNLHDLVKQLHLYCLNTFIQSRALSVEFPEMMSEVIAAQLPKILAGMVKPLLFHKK

C=C(C)C1CCC(C)(O)CC1 (configuration not stated)
inactive: outcome [1] | Potency [2] | Potency [3] | Potency [4] | outcome [5] | outcome [6] | outcome [7] | Potency [8] | Potency [9]

CCCCC(CC)COCCO (configuration not stated)
inactive: outcome [1] | Potency [2] | Potency [3] | outcome [5] | outcome [10] | outcome [6] | outcome [7] | Potency [8] | Potency [9]

COCCOCCOCCOCCO
inactive: outcome [1] | Potency [2] | Potency [3] | Potency [4] | outcome [5] | outcome [6] | outcome [7] | Potency [9]

O=C(Nc1ccc(Cl)c(Cl)c1)C1CC1
inactive: outcome [1] | Potency [2] | Potency [3] | Potency [4] | outcome [5] | outcome [10] | outcome [6] | outcome [7] | Potency [8] | Potency [9]

O=C(O)c1cc(Br)c(O)c(Br)c1
inactive: outcome [1] | Potency [2] | Potency [3] | Potency [4] | outcome [5] | outcome [6] | outcome [7] | Potency [8] | Potency [9]

CC(=O)NCCCCCC(=O)O
inactive: outcome [1] | Potency [2] | Potency [3] | outcome [5] | outcome [10] | outcome [6] | outcome [7] | Potency [8] | Potency [9]

CCC(C)NC(N)=O (configuration not stated)
inactive: outcome [1] | Potency [2] | Potency [3] | Potency [4] | outcome [5] | outcome [10] | outcome [6] | outcome [7] | Potency [8]

CCCC(=O)C(C)=O
inactive: outcome [1] | Potency [2] | Potency [3] | outcome [5] | outcome [10] | outcome [6] | outcome [7] | Potency [8]

CC(=O)CCCCn1c(=O)c2c(ncn2C)n(C)c1=O
inactive: outcome [1] | Potency [2] | Potency [3] | outcome [5] | outcome [10] | outcome [6] | outcome [7] | Potency [8] | Potency [9]

C=CCCCCCCCCCCCC
inactive: outcome [1] | Potency [2] | Potency [3] | Potency [4] | outcome [5] | outcome [6] | outcome [7]

Cc1cc(C(C)(C)C)c(O)c(C)c1CC1=NCCN1
inactive: outcome [1] | Potency [2] | Potency [3] | Potency [4] | outcome [5] | outcome [10] | outcome [6] | outcome [7] | Potency [8] | Potency [9]

O=C(O)CCSSCCC(=O)O
inactive: outcome [1] | Potency [2] | Potency [3] | Potency [4] | outcome [5] | outcome [6] | outcome [7] | Potency [9]

OCCN(CCO)c1cccc(Cl)c1
inactive: outcome [1] | Potency [2] | Potency [3] | Potency [4] | outcome [5] | outcome [6] | Potency [9]

CC(C)NCC(O)COc1ccc(COCCOC(C)C)cc1 (configuration not stated)
inactive: outcome [1] | Potency [2] | Potency [3] | Potency [4] | outcome [6] | outcome [7]

O=C(OCc1ccccc1)C(=O)OCc1ccccc1
inactive: outcome [1] | Potency [2] | Potency [3] | Potency [4] | outcome [5] | outcome [10] | outcome [6] | outcome [7] | Potency [8] | Potency [9]

Cc1cccc(C)c1NC(=O)c1ccccc1C(=O)O
inactive: outcome [1] | Potency [2] | Potency [3] | Potency [4] | outcome [10] | outcome [6] | outcome [7] | Potency [8] | Potency [9]

CNS(=O)(=O)CCc1ccc2[nH]cc(C3CCN(C)CC3)c2c1
inactive: outcome [1] | Potency [2] | Potency [3] | outcome [5] | outcome [10] | outcome [6] | outcome [7] | Potency [8] | Potency [9]

CCCCCCCCCC(C)=O
inactive: outcome [1] | Potency [2] | Potency [3] | Potency [4] | outcome [5] | outcome [6] | outcome [7] | Potency [8] | Potency [9]

Cc1cc(Cl)c(C)cc1Cl
inactive: outcome [1] | Potency [2] | Potency [3] | Potency [4] | Potency [8] | Potency [9]

O=C(O)Cc1ccc(Cl)cc1Cl
inactive: outcome [1] | Potency [2] | Potency [3] | Potency [4] | outcome [5] | outcome [10] | outcome [6] | outcome [7] | Potency [8] | Potency [9]

COc1ccc(OC)c(Cl)c1
inactive: outcome [1] | Potency [2] | Potency [3] | Potency [4] | outcome [5] | outcome [6] | outcome [7] | Potency [9]

Nc1ccc(S(=O)(=O)Nc2ccc(Cl)nn2)cc1
inactive: outcome [1] | Potency [2] | Potency [3] | Potency [4] | outcome [10] | Potency [8] | Potency [9]

CC(C)C(=O)OCc1cccc(OC(=O)[C@@H]2N3C(=O)[C@@H](NC(=O)Cc4ccccc4)[C@H]3SC2(C)C)c1
inactive: outcome [1] | Potency [2] | Potency [3] | Potency [4] | outcome [10] | outcome [6] | outcome [7] | Potency [8] | Potency [9]

O=S(O)(O)=S
inactive: activity, negative = inhibition [1] 6.44% [at 8.39 µM] | activity change, negative = cytotoxicity [2] 1.18% [at 8.39 µM] | activity change, negative = cytotoxicity [3] -9.09% [at 8.39 µM] | activity change, negative = cytotoxicity [5] 4.48% [at 8.39 µM] | activation [10] 0.31% [at 8.39 µM] | cAMP activity change [6] 0.958% [at 8.39 µM] | activity change, negative = inhibition [7] 2.15% [at 8.39 µM] | activity change, negative = cytotoxicity [8] 1.38% [at 8.39 µM] | activation [9] -0.0718% [at 8.39 µM]

CCCOC(=O)C(C)O (configuration not stated)
inactive: outcome [1] | Potency [2] | Potency [3] | Potency [4] | outcome [5] | outcome [6] | Potency [8] | Potency [9]
